The text below walks through data of the supplement of paper PMC11172423.

For one experiment, the system named is Madurella mycetomatis MM55. Kind of experiment: growth relative to untreated control; higher = less inhibition, active = 20 or less. The note with it: 25 µM. As for the experimental part: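 Hyphal fragments of M. mycetomatis MM55 or F. senegalensis CBS197.79 in RPMI 1640/MOPS were exposed to each MMV COVID Box or Global Health Priority Box compound at 100 or 25 µM for 7 days at 37 °C. Viability was read with MTS (490 nm, M. mycetomatis) or resazurin (600 nm, F. senegalensis), background-corrected with a medium-only control and expressed as % growth relative to the untreated growth control. Inhibition of more than 80% was taken as growth inhibition.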
For `Cc1cc(Cl)ccc1NC(=S)N(C)C`, the growth is 106% (inactive).
In the case of `O=C(NCCCNc1nc(Nc2ccc(N3CCOCC3)cc2)ncc1C1CC1)C1CCC1`, the growth was 101% (inactive).
Consider `Cc1cccc2c1N(C(=O)c1cc(Br)nn1-c1ncccc1Cl)CN(C(C)C)C2=O`, for which the growth is 91.9% (inactive).
Same read-out and setting: the same measure for `Cc1cnc2nc(NC3COc4ccccc43)nc(NC(C3CC3)C3CC3)c2c1` (stereo not given): 7.72% (active); for `O=c1[nH]c2ccccc2n1CCCN1CCN(C(c2ccccc2)c2ccccc2)CC1`: 91.1% (inactive).
Consider `O=C(NCCN1CCCC1)c1ccc(Nc2nccc(-c3ccc(Cl)cc3)n2)cc1`, for which the growth was 50.5% (inactive).
Consider `CN(C)C[C]1[CH][CH][CH][C]1CNc1ccnc2cc(Cl)ccc12.[CH]1[CH][CH][CH][CH]1.[Fe]`, for which the growth is 33.7% (inactive).
`Nc1nonc1-c1nc2c(-c3cccc(Cl)c3)nccc2n1CCCNC(=O)Cc1ccc(Cl)cc1`: the growth is 80.5% (inactive).
For the compound `CC(C)(C)c1nc(-c2cccc(NS(=O)(=O)c3c(F)cccc3F)c2F)c(-c2ccnc(N)n2)s1`, the growth is 103% (inactive).
As for `Cc1c(O)cccc1C(=O)N[C@@H](CSc1ccccc1)[C@H](O)CN1C[C@H]2CCCC[C@H]2C[C@H]1C(=O)NC(C)(C)C`, the growth is 83.9% (inactive).
Same read-out and setting: the same measure for `CC(C)Oc1ccc(-c2nc(-c3cccc4c3CC[C@@H]4NCCO)no2)cc1C#N`: 3.06% (active); for `CC(C)n1ncc2c(C(=O)N3CCCc4ccccc43)cc(-c3ccccc3)nc21`: 71.5% (inactive).
As to `O=C(c1ccc(Nc2nccc(-c3ccc(Cl)cc3)n2)cc1)N1CCS(=O)(=O)CC1`, the growth is 76.8% (inactive).
With `CCN(CCO)CCCC(C)Nc1ccnc2cc(Cl)ccc12` (stereo not given), the growth was 85.1% (inactive).
Regarding `NC(=O)c1nc(F)cnc1O`, the growth is 83.1% (inactive).
On the same count and under the same terms, for `COc1ccc(-n2nc(C(N)=O)c3c2C(=O)N(c2ccc(N4CCCCC4=O)cc2)CC3)cc1` the value was 111% (inactive); for `O=C(CCCN1CCC(O)(c2ccc(Cl)cc2)CC1)c1ccc(F)cc1`, 76.2% (inactive).
As to `CCO[C@@H]1[C@@H](OC)[C@H](C)O[C@@H](O[C@@H]2C[C@H]3CC[C@@H]4[C@@H](C=C5C(=O)[C@H](C)[C@@H](O[C@H]6CC[C@H](N(C)C)[C@@H](C)O6)CCC[C@H](CC)OC(=O)C[C@H]54)[C@@H]3C2)[C@@H]1OC`, the growth is 107% (inactive).
Turning to `C[C@@H](C1CCCCC1)n1c(-c2cc3c(cc2Br)OCO3)nc2cc(C(=O)Nc3ccc(C#N)cc3)ccc21`, the growth is 109% (inactive).
For the compound `O=C(Nc1cccc(-c2cc3nc(Nc4ccc(N5CCOCC5)cc4)ncc3[nH]2)c1)C1CC1`, the growth was 78.9% (inactive).

Staying with this experiment, now noted: 100 µM.
On to `Cc1cc(Cl)ccc1NC(=S)N(C)C`, for which the growth was 147% (inactive).
Turning to `O=C(NCCCNc1nc(Nc2ccc(N3CCOCC3)cc2)ncc1C1CC1)C1CCC1`, the growth is 72.1% (inactive).
Consider `Cc1cccc2c1N(C(=O)c1cc(Br)nn1-c1ncccc1Cl)CN(C(C)C)C2=O`, for which the growth was 153% (inactive).
As to `Cc1cnc2nc(NC3COc4ccccc43)nc(NC(C3CC3)C3CC3)c2c1` (stereo not given), the growth is 8.15% (active).
Still for that read-out and setting: for `O=c1[nH]c2ccccc2n1CCCN1CCN(C(c2ccccc2)c2ccccc2)CC1` the value was 5.01% (active).
As to `O=C(NCCN1CCCC1)c1ccc(Nc2nccc(-c3ccc(Cl)cc3)n2)cc1`, the growth was 5.82% (active).
Consider `CN(C)C[C]1[CH][CH][CH][C]1CNc1ccnc2cc(Cl)ccc12.[CH]1[CH][CH][CH][CH]1.[Fe]`, for which the growth was 39.8% (inactive).
For the compound `Nc1nonc1-c1nc2c(-c3cccc(Cl)c3)nccc2n1CCCNC(=O)Cc1ccc(Cl)cc1`, the growth was 121% (inactive).
For `CC(C)(C)c1nc(-c2cccc(NS(=O)(=O)c3c(F)cccc3F)c2F)c(-c2ccnc(N)n2)s1`, the growth was 82.4% (inactive).
Still for that read-out and setting: for `Cc1c(O)cccc1C(=O)N[C@@H](CSc1ccccc1)[C@H](O)CN1C[C@H]2CCCC[C@H]2C[C@H]1C(=O)NC(C)(C)C` the value was 88.2% (inactive); for `CC(C)Oc1ccc(-c2nc(-c3cccc4c3CC[C@@H]4NCCO)no2)cc1C#N`, 3.42% (active).
For the compound `CC(C)n1ncc2c(C(=O)N3CCCc4ccccc43)cc(-c3ccccc3)nc21`, the growth is 59.8% (inactive).
The same measure, in the same setting: for `O=C(c1ccc(Nc2nccc(-c3ccc(Cl)cc3)n2)cc1)N1CCS(=O)(=O)CC1` the value was 81.3% (inactive).
On to `CCN(CCO)CCCC(C)Nc1ccnc2cc(Cl)ccc12` (stereo not given), for which the growth is 78.2% (inactive).
In the case of `NC(=O)c1nc(F)cnc1O`, the growth is 84.1% (inactive).
For `COc1ccc(-n2nc(C(N)=O)c3c2C(=O)N(c2ccc(N4CCCCC4=O)cc2)CC3)cc1`, the growth is 84.1% (inactive).
`O=C(CCCN1CCC(O)(c2ccc(Cl)cc2)CC1)c1ccc(F)cc1`: the growth was 4.14% (active).
Take `CCO[C@@H]1[C@@H](OC)[C@H](C)O[C@@H](O[C@@H]2C[C@H]3CC[C@@H]4[C@@H](C=C5C(=O)[C@H](C)[C@@H](O[C@H]6CC[C@H](N(C)C)[C@@H](C)O6)CCC[C@H](CC)OC(=O)C[C@H]54)[C@@H]3C2)[C@@H]1OC`: the growth is 128% (inactive).
The same measure, in the same setting: for `C[C@@H](C1CCCCC1)n1c(-c2cc3c(cc2Br)OCO3)nc2cc(C(=O)Nc3ccc(C#N)cc3)ccc21` the value was 89% (inactive).
As to `O=C(Nc1cccc(-c2cc3nc(Nc4ccc(N5CCOCC5)cc4)ncc3[nH]2)c1)C1CC1`, the growth was 72.6% (inactive).
